The values that follow come from PMC5540273 (PLoS ONE, 2017).

Conditions in all cases: concentration: 1 μM, replicates: in singlicate; n = 1
Assay [1] relates to RIOK1.
Assay [2] concerns RIOK2.
For assay [3], the system named is RIOK3.
Assay [4] deals with RIPK1.
The test system of assay [5] is RIPK2.
Assay [6] relates to RIPK4.
The test system of assay [7] is RIPK5.
For assay [8], the system named is ROCK1.
The subject of assay [9] is ROCK2.
The test system of assay [10] is ROS1.
The subject of assay [11] is RPS6KA4(Kin.Dom.1-N-terminal).
Assay [12] relates to RPS6KA4(Kin.Dom.2-C-terminal).
In assay [13] the test system is RPS6KA5(Kin.Dom.1-N-terminal).
Assay [14] relates to RPS6KA5(Kin.Dom.2-C-terminal).
The test system of assay [15] is T1, RSK1(Kin.Dom.1-N-terminal).
T1 construct: gene RPS6KA1

Assay [16] deals with T2, RSK1(Kin.Dom.2-C-terminal).
T2 construct: gene RPS6KA1

For assay [17], the system named is T3, RSK2(Kin.Dom.1-N-terminal).
T3 construct: gene RPS6KA3

Assay [18] concerns T4, RSK2(Kin.Dom.2-C-terminal).
T4 construct: gene RPS6KA3

The subject of assay [19] is T5, RSK3(Kin.Dom.1-N-terminal).
T5 construct: gene RPS6KA2

Assay [20] deals with T6, RSK3(Kin.Dom.2-C-terminal).
T6 construct: gene RPS6KA2
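Further: KINOMEscan kinase panel screen.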

Regarding `O=C(Nc1ccccc1F)NC1CCN(c2ccnc(Nc3ccc(F)cc3)n2)CC1` [GSK1379800], the “%Inh” value in [1] is reported as 58%; in assay [2], 0%; in [3], 43%; in [4] it was 26%; in assay [5] it was 0%; in assay [6], 16%. For the same molecule, the “%Inh” value in assay [7] came to 0%; in [8] it was 10%; in [9], 31%; in [10] it was 0%; in [11], 9%; in assay [12] it was 0%. Further, the “%Inh” value in [13] is 0%; in assay [14], 26%; in assay [15] it was 19%; in assay [16] it was 0%; in [17], 0%; in [18], 0%. For the same molecule, the “%Inh” value in [19] and in assay [20] was 0% throughout.
On to `Nc1ncc(-c2ccc3nccc(-c4ccncc4)c3c2)cc1S(=O)(=O)N1CCOCC1` [GSK1627798], for which the “%Inh” value in assay [1] was determined as 30%; in [2] it was 39%; in [3], 17%; in assay [4] it was 0%; in [5], 1%; in [6], 4%. Moreover, the “%Inh” value in [7] came to 0%; in assay [8], 0%; in [9], 0%; in assay [10], 15%; in assay [11], 0%; in assay [12], 0%. In addition, the “%Inh” value came out at 18% in assay [13]; 0% in assay [14]; 14% in [15]; 0% in assay [16]; 0% in assay [17]; 0% in [18]. Moreover, the “%Inh” value in [19] was determined as 7%; in [20] it was 0%.
With `CN(C)Cc1ccc(-c2ccc3c(Nc4ccc(Oc5ccccn5)cc4)ccnc3c2)o1` [GW567148], the “%Inh” value is given as 8% in assay [1]; 4% in [2]; 0% in [3]; 0% in assay [4]; 95.3% in assay [5]; 0% in assay [6]. The “%Inh” value was determined as 0% in assay [7]; 6% in [8]; 11% in assay [9]; 0% in [10]; 2% in [11]; 0% in assay [12]. The “%Inh” value in assay [13] was 4%; in [14], 0%; in [15] it was 0%; in [16], 0%; in assay [17] it was 1%; in [18], 0%. Also, the “%Inh” value in assay [19] and in [20] was 0% throughout.
Consider `CN1CCN(CCCNc2nccc(-c3c(-c4ccc(F)cc4)nn4cc(C(F)(F)F)ccc34)n2)CC1` [GW621581], for which the “%Inh” value in [1] is 28%; in assay [2] it was 4%; in [3], 0%; in assay [4], 0%; in [5], 52%; in assay [6], 0%. Further, the “%Inh” value in assay [7] turned out to be 0%; in assay [8] it was 0%; in assay [9], 26%; in [10] it was 0%; in assay [11] it was 10%; in assay [12], 0%. Moreover, the “%Inh” value amounted to 26% in assay [13]; 0% in assay [14]; 0% in assay [15]; 44% in [16]; 0% in assay [17]; 17% in [18]. The “%Inh” value in assay [19] is recorded as 10%; in assay [20] it was 0%.
Consider `Oc1cc(Nc2ccnc3cc(I)ccc23)ccc1F` [GW552771], for which the “%Inh” value in assay [1] was determined as 25%; in assay [2], 29%; in assay [3], 0%; in [4] it was 0%; in [5], 50%; in assay [6], 0%. Moreover, the “%Inh” value is on record as 0% in [7]; 30% in assay [8]; 27% in assay [9]; 0% in assay [10]; 0% in [11]; 0% in assay [12]. Besides, the “%Inh” value in [13] was 5%; in [14], 0%; in assay [15], 0%; in assay [16], 29%; in [17], 13%; in assay [18] it was 26%. Also, the “%Inh” value in [19] and in assay [20] was 0% each time.
`Cn1cc(-c2ccc3c(c2)CCN3C(=O)Cc2cccc(F)c2)c2c(N)ncnc21` [GSK2603358]: the “%Inh” value in assay [1] amounted to 7%; in [2] it was 0%; in assay [3] it was 0%; in assay [4] it was 99.7%; in assay [5], 34%; in assay [6], 5%. Besides, the “%Inh” value worked out at 62% in [7]; 9% in [8]; 64% in assay [9]; 21% in assay [10]; 7% in assay [11]; 0% in assay [12]. For the same molecule, the “%Inh” value is on record as 35% in [13]; 0% in [14]; 20% in [15]; 3% in [16]; 0% in assay [17]; 0% in [18]. Moreover, the “%Inh” value came to 20% in assay [19] and 0% in [20].
`COc1ccc(Nc2nccc(N3CCC(NC(=O)Nc4cccc(OC)c4)C3)n2)cc1` (stereo not drawn) [GSK1379742]: the “%Inh” value in [1] is 34%; in assay [2], 4%; in assay [3] it was 25%; in assay [4] it was 0%; in [5] it was 0%; in [6] it was 0%. The “%Inh” value in [7] is 0%; in [8], 0%; in assay [9] it was 2%; in assay [10], 13%; in assay [11] it was 15%; in assay [12] it was 0%. Moreover, the “%Inh” value in assay [13] is reported as 10%; in assay [14], 0%; in [15], 0%; in [16], 0%; in assay [17], 15%; in [18], 1%. For the same molecule, the “%Inh” value in [19] and in assay [20] was 0% in each case.
For the molecule `Cc1ccc(C)c(NC(=O)NC2CCN(c3ccnc(Nc4ccc(F)cc4)n3)C2)c1` (stereo not drawn) [GSK1379720], the “%Inh” value was 23% in assay [1]; 0% in assay [2]; 0% in assay [3]; 0% in [4]; 0% in [5]; 6% in [6]. For the same molecule, the “%Inh” value in [7] is 0%; in [8], 0%; in [9], 29%; in assay [10], 0%; in assay [11], 8%; in [12] it was 0%. Besides, the “%Inh” value is 0% in assay [13]; 22% in [14]; 13% in assay [15]; 0% in assay [16]; 3% in assay [17]; 0% in assay [18]. The “%Inh” value in assay [19] and in [20] was 0% each time.
Consider `COc1ccc(CNC(=O)NC2CCN(c3ccnc(Nc4ccc(F)cc4)n3)CC2)cc1` [GSK1379788], for which the “%Inh” value in assay [1] came out at 28%; in assay [2] it was 0%; in assay [3], 0%; in assay [4] it was 0%; in assay [5], 0%; in assay [6], 12%. The “%Inh” value is recorded as 0% in assay [7]; 12% in assay [8]; 31% in [9]; 26% in assay [10]; 0% in assay [11]; 0% in [12]. Further, the “%Inh” value in [13] was determined as 7%; in assay [14], 9%; in assay [15], 18%; in assay [16], 0%; in assay [17], 0%; in assay [18], 5%. In addition, the “%Inh” value in [19] and in assay [20] was 0% throughout.
